In PubChem BioAssay (NCI):
Compounds without any hit were thinned out: in the full panel of roughly 83,000, 20% have a hit.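 Interpretation: 100, growth as untreated; towards 0, rising growth inhibition; 0, no net growth; 0 to -100, cell death. Compounds scoring below 10 were considered active.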 Unmarked numbers belong to inactive results. Active and inactive are the calls of the source.

Experiments:
Experiment in all cases: NCI-60 one-dose screen, 48 h (100 = growth as untreated, 0 = no growth, -100 = all killed)
Conditions in all cases: 10 µM unless noted
[1] = system: NCI-H23 lung
[2] = system: NCI-H226 lung
[3] = system: NCI-H322M lung
[4] = system: HOP-62 NSCLC
[5] = system: NCI-H460 lung
[6] = system: HOP-92 NSCLC
[7] = system: NCI-H522 lung
[8] = system: A549/ATCC NSCLC
[9] = system: 786-0 renal
[10] = system: COLO 205 colon
[11] = system: DU-145 prostate
[12] = system: K-562 leukemia
[13] = system: MALME-3M melanoma
[14] = system: MDA-MB-231 breast
[15] = system: RXF 393 renal
[16] = system: SF-268 CNS
[17] = system: SF-295 CNS
[18] = system: SF-539 CNS
[19] = system: UACC-257 melanoma
[20] = system: M14 melanoma

SMILES	growth [1] [%]	growth [2] [%]	growth [3] [%]	growth [4]	growth [5]	growth [6]	growth [7]	growth [8] [%]	growth [9]	growth [10]	growth [11] [%]	growth [12]	growth [13]	growth [14]	growth [15]	growth [16] [%]	growth [17] [%]	growth [18]	growth [19]	growth [20] [%]
Nc1cc(C(=O)NC[C@H]2CN(c3ccc(N4CCC(C(=O)O)CC4)cc3)C(=O)O2)ccc1Cl	95.1	100	107	99%	103%	98.4%	92%	98.5	101%	104%	109	92.1%	94%	94.2%	112%	98.4	103	93.7%	98.8%	98.2
CCc1ccccc1-n1c(-c2ccc(OC)cc2)cc(-c2ccc(OC)cc2)c(C#N)c1=O	73.8	95.9	82.2	67.5%	85.5%	5.54% (active)	73.8%	100	33.7%	132%	98.6	108%	99.6%	62%	32.2%	51.9	55.1	23%	111%	100
N#Cc1nc(-c2ccccc2)oc1S(=O)(=O)N1CCN(c2ccccc2)CC1	74.9	87.2	95.6	104%	97.8%	116%	58.6%	99.9	99.8%	122%	107	34.9%	90.1%	105%	114%	107	105	100%	92.7%	81.1
CSc1nc2ccccc2cc1/C=[N+](\[O-])c1ccccc1	70	73.9	85.7	67.9%	92.1%	53.2%	82.4%	97.6	74.6%	103%	87.7	15.1%	46.1%	46.5%	83.8%	56.6	86.7	19.7%	90%	27.6
CN(C)Cc1ccc(O)c(C(=O)O)c1	104	108	109	106%	105%	95.5%	102%	109	107%	117%	114	107%	116%	121%	122%	104	123	100%	109%	113
Clc1cccc(Nc2ncnc3ccc(-c4cnc5[nH]ccc5c4)cc23)c1	84.4	80	18.7	86.9%	78.3%	94.5%	33.9%	50.1	-19.6% (active)	83.4%	54	62.1%	82.9%	75%	73.7%	66.2	86.8	84%	75%	88.7
CC1(C)CC(=O)C2=C(C1)N(c1ccc(OC(F)(F)F)cc1)C(N)=C(C#N)C2c1ccc(Br)cc1F (stereo not given)	75.8	33.1	59.1	6.8% (active)	25.3%	39.8%	88.6%	44.1	35.7%	93.8%	96.5	75.5%	46.8%	61.2%	42.9%	36.6	42.2	75%	80.9%	79.1
COc1cc2ncnc(Nc3ccc(F)c(Cl)c3)c2cc1OCC(=O)N1CCN(c2ccccc2)CC1	88	92.5	34	103%	95.6%	86.8%	79.9%	82.9	85.6%	112%	62.9	85.2%	96.3%	90.5%	81.2%	82.6	93.4	104%	107%	99.4
Cn1cc(-c2csc(-c3c[nH]c4ccc(Br)cc34)n2)c2ccnc(Cl)c21	62.1	59.4	67.1	101%	9.96% (active)	64.2%	56.3%	42.4	47%	42.5%	42.9	17.6%	112%	54.8%	51%	86.7	62.1	67.6%	17.4%	43.2
Cc1ccc(Nn2c(SCC(=O)Nc3nc(-c4ccccc4)cs3)nc(C)c2C)cc1	39.4	46.3	96	73.1%	78.1%	59.9%	49.7%	46.3	82.3%	27.1%	83.4	37.7%	92%	46%	61.5%	81.7	46.1	73.7%	54.1%	77
Cc1ccc(-c2nc([P+](c3ccccc3)(c3ccccc3)c3ccccc3)c(S(=O)(=O)c3ccc(C)cc3)o2)cc1	15	46.9	57.2	17.7%	4.75% (active)	-7.71% (active)	4.04% (active)	27.5	-18.7% (active)	-38.1% (active)	25.5	4.12% (active)	-0.571% (active)	3.47% (active)	-28.6% (active)	45.5	81	-65.6% (active)	3.98% (active)	19.3
NC(=O)CSc1oc(-c2ccccc2)nc1S(=O)(=O)c1ccc(Br)cc1	79.8	54.7	89.8	73.9%	71.6%	5.26% (active)	70.1%	74.5	25.9%	107%	85.6	91.7%	59.4%	52.7%	46.5%	72.6	80.7	45.7%	84.7%	83.5
O=C1C(=O)N(Cc2ccc(-c3ccccc3)cc2)c2ccc(OC(F)(F)F)cc21	41.4	73.6	102	37.5%	83.3%	60.8%	31.1%	92.9	41.6%	82.7%	36.4	16.1%	62.2%	44.9%	76.9%	49.5	41.4	-8.58% (active)	72.7%	44.8
CN(C)CCNC(=O)c1ccc(-c2nc3ccc4[nH]ncc4c3c3c2C2CCC3C2)cc1 (stereo not given)	32.2	49.3	58.8	46.6%	11.8%	101%	-28.8% (active)	14.2	28.3%	18.6%	20.8	20.7%	28.1%	2.4% (active)	-30.9% (active)	16.8	40.9	18.5%	58.7%	31.3
Cn1c(I)c(C#CCO[Si](C)(C)C(C)(C)C)c(=O)[nH]c1=O	96.4	108	95.5	96.9%	106%	59.4%	74.2%	107	99%	82.7%	99.9	2.55% (active)	-51.2% (active)	91.5%	-15.3% (active)	105	101	104%	96.6%	83.1
CCOC(=O)NC(C)C	106	112	107	93.4%	115%	79.6%	99.3%	95.7	95.6%	129%	120	87.6%	104%	112%	77.4%	109	118	95.9%	95%	102
